# HP1b chromo inh = inhibitors of HP1-beta chromodomain binding to methylated histone tails; P83916; AlphaScreen HP1-beta / biotin-H3K9me3 peptide binding; Potency, µM (highest dose often 114 µM), for inactives: top-dose activity change, negative = inhibition, actives largely listed as inhibitors; actives 0.56% (n = 390,000); AID 540317; further: nearly all actives have a fitted effect of over 70% in size
# Target sequence (P83916 whole entry, looked up): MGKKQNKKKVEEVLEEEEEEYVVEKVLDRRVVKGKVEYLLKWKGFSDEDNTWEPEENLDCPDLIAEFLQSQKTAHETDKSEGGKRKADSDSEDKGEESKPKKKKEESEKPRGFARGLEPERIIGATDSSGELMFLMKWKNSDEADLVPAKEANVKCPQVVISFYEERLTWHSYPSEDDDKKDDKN
#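 AlphaScreen: HP1-beta (50 nM) preformed 30 min with biotin-H3(1-18)K9me3 peptide (50 nM) in PBS pH 7.4, 0.01% Tween-20. Compound added for 30 min at RT, then streptavidin donor/nickel chelate acceptor beads (10 ug/mL) for 30 min.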
# BAZ2B inh = blocks human BAZ2B. Potency, µM (highest dose often 114 µM), for inactives: top-dose activity change, negative = inhibition, most hits filed as inhibitors. actives 4.4% (n = 360,000). Q9UIF8. AlphaScreen BAZ2B-H3K14Ac peptide displacement; further: on the % scale 0 is the no-effect control and ±100 the full control effect; nearly all actives have a fitted effect of over 60% in size
#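 AlphaScreen luminescence quantifies BAZ2B engagement of H3K14Ac peptide; the protein and biotinylated peptide are both at 50 nM final, buffer PBS pH 7.4 with 0.01% Tween-20, all steps at room temperature.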
# Sfp inh = inhibitors of Bacillus subtilis Sfp phosphopantetheinyl transferase; Q9F4F7; AID 1490; Biochemical Sfp PPTase activity, qHTS; actives 3.5% (n = 310,000); Potency, µM, without a hit: largest response in the series, negative = inhibition, usual class: inhibitors;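 further: the enzyme is Sfp with the accession as filed and its product quenches rhodamine fluorescence; 0% = enzyme reaction without inhibitor and -100% = no enzyme wells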
#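 Step 1, compound plus 15 nM Sfp-PPTase, 15 min, room temperature. Step 2, add rhodamine-CoA (5 uM) and BHQ-2-YbbR (12.5 uM). Step 3, read 525/598 nm fluorescence at 0 and 30 min.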
# JMJD2A Tudor = inhibitors of human JMJD2A Tudor domain. AlphaScreen JMJD2A-Tudor / H3K4me3 peptide binding. Potency, µM (series often up to 114 µM), inactives show at the highest dose activity change, negative = inhibition, most hits filed as inhibitors. actives 4.4% (n = 390,000). AID 504339; further: on the % scale 0 is the no-effect control and ±100 the full control effect; nearly all actives have a fitted effect of over 50% in size
# G9a block = inhibitors of human histone lysine methyltransferase G9a; actives 8.8% (n = 350,000); G9a H3K9 monomethylation, AlphaScreen, 2 h; Q96KQ7; Potency, µM (doses to about 102 µM), for the others: top-dose activity, negative = inhibition, actives largely listed as inhibitors; further: on the % scale 0 is the no-effect control and ±100 the full control effect; nearly all actives have a fitted effect of over 75% in size
# Target sequence (Q96KQ7 913-1193 limits assumed): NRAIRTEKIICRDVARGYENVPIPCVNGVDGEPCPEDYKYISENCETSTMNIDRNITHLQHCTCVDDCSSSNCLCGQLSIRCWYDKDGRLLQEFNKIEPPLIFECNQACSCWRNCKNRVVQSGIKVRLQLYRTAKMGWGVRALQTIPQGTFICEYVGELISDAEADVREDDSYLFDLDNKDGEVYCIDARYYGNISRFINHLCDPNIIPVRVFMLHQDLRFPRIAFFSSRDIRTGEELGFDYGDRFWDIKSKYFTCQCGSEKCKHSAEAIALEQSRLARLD
#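 AlphaScreen read-out: biotin-H3K9 peptide (500 nM) methylation by 20 nM enzyme with 20 uM SAM, 2 h at room temperature after 15 min compound preincubation; anti-monomethyl H3K9 antibody plus donor/acceptor beads, 10 min dark.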
# PLK1 PBD block = blocks phosphopeptide binding to human PLK1 polo-box domain | P53350 | Plk1 PBD binding of FITC phosphopeptide, fluorescence polarization | Potency, µM, without a hit: max response, negative = inhibition, hits mostly inhibitors | actives 2.8% (n = 360,000); further: series mostly up to about 57 µM; on the % scale 0 is the no-effect control and ±100 the full control effect; nearly all actives have a fitted effect of over 65% in size
# Active calls of the source: *; ? = inconclusive; · = no result shown; [ ] = remark or other dose. The list is not random: actives were taken first. Their share in the collection is about 12%. The call rests on the fitted dose curve; in most records, active means well fitted curve in the direction sought with a large enough effect; inconclusive means small, poorly fitted or top-dose-only effect, or another doubt; inactive means no such curve, though single readings can be large; an effect the other way counts as inactive or inconclusive. Potency means the concentration at half of the fitted maximal effect.
SMILES,HP1b chromo inh,BAZ2B inh,Sfp inh,JMJD2A Tudor,G9a block,PLK1 PBD block
Cc1cc(SCC(=O)NC(=O)c2cccn2C)nc2ccccc12,2%,?,-21%,?,50µM*,?
S=C(NCc1ccco1)Nc1ccc(N2CCOCC2)cc1,-14%,-6%,-22%,-24%[57.1 µM],?,27µM*
Cc1cc(C)cc(NC(=O)NCc2noc3ccccc23)c1,4%,-23%,·,-17%,4%[59 µM],·
CCCCCC(=O)Nc1cccc(C2=NOC3(C2)C[C@H](C(N)=O)N(C(=O)CC#N)C3)c1 (some centres not stated),·,56µM*,7%,·,?,·
CC1CCN(S(=O)(=O)c2ccc(C(=O)N3CCCC3C(=O)O)cc2)CC1 (configuration not stated),35%,7%,·,-11%,16%[2.33 µM],-12%
C[C@@H](C(=O)NCc1ccco1)N1C(=O)N2CCc3c([nH]c4ccccc34)[C@@]2(C)C1=O,-13%,50µM*,13%,-29%,?,-10%
CCOC(=O)Cc1csc(NC(=O)c2csc3c2CCCC3)n1,13%,1%,-17%,1%,35µM*,-15%
Cc1ccc(NC(=O)C(C)S)cc1 (configuration not stated),48%,3%,40µM*,-3%,19%,-4%
CCOC(=O)/C=C1\CN(Cc2cc(OC)c(OC)c(OC)c2)S(=O)(=O)c2ccc(C(F)(F)F)cc21,23%,?,11%,-30%,35µM*,-21%
CC(=O)Nc1ccc(-c2nc3ccc(Cl)cc3[nH]2)cc1,·,·,-18%,·,·,·
CCC(=O)N1CCN(c2ccc(OC)cc2[N+](=O)[O-])CC1,4%,-1%,9%,-16%,-8%[59 µM],-7%
COc1ccc(NC(=O)C2(C)CCN2C(=O)Cc2ccc(Cl)cc2Cl)cc1OC (configuration not stated),·,·,·,·,·,-1%
COC(=O)c1sc(-c2ccc(Cl)cc2)cc1NC(=O)COCC(=O)O,23%,?,3%,-20%,56µM*,-10%
Cc1ccc(/C=C/c2ccc(N(C)C)cc2)[n+](C)c1,6%,?,?,25µM*,-48%[2.33 µM],34%
N=C(N)Sc1nc(N2CCCCC2)nc(N2CCCCC2)n1,30%,79µM*,-20%,-14%,9%[12.7 µM],-5%
CCn1c(C)nc2cc(S(N)(=O)=O)ccc21,-3%,4%,0%,14µM*,·,?
CCSc1ccccc1C(=O)n1nnc2ccccc21,97%,35%,?,66%,-7%[59 µM],5.6µM*
Cc1ccccc1N1CCN(Cc2cccc(C(=O)O)c2)CC1,42%,-1%,10%,-5%,9%,-3%
O=C(NNS(=O)(=O)c1ccccc1)c1cccnc1,13%,-17%,-6%,-11%[11.4 µM],22%[59 µM],-17%
CCOc1cc(C2NC(=S)NC(C)=C2C(=O)Nc2ccccc2)ccc1O (configuration not stated),18%,-1%,-29%,-20%,-7%[59 µM],?
COC(=O)C1=C(C(=O)OC)SC2(S1)C(C(=O)OC)=C(C(=O)OC)SC1=C2c2cccc(C)c2NC1(C)C,-22%,?,3%,?,32µM*,-13%
CCC1CCCCN1C(=O)COC(=O)c1ccc(Br)o1 (configuration not stated),60%,8%,·,1%,?,-7%
COCCSc1ccccc1C(=O)NCc1ccco1,10%,-1%,18µM*,-30%,?,-10%
Cc1cccc(NC(=O)c2c(N)sc3c2CCC(C)C3)c1 (configuration not stated),13%,-3%,·,-27%,13µM*,·
COc1ccc(/C(C)=N/N2CCCCC2)c(O)c1,40%,2%,7%,14%,8%,0%
SMILES,HP1b chromo inh,BAZ2B inh,Sfp inh,JMJD2A Tudor,G9a block,PLK1 PBD block
CC(=O)N1CCN(c2ccc(NC(=O)c3ccccc3Cl)cc2)CC1,7%,-1%,6%,?,·,21µM*
O=C1c2ccccc2CCC1CNCCc1ccc(O)cc1 (configuration not stated),·,·,56µM*,·,7.9µM*,·
O=C(COc1ccc(Br)cc1)NNC(=O)Cc1ccc(S(=O)(=O)N2CCOCC2)s1,47%,·,·,-8%,·,-3%
O=C(NCc1ccc(F)cc1)c1cc(C(=O)C2CC2)c[nH]1,34%,0%,14%,-1%,8%,3%
N#Cc1cccc(NS(=O)(=O)c2ccccc2Cl)c1,28%,10%,·,-2%,-14%[59 µM],?
O=C(COc1cccc2cccnc12)Nc1nccs1,14%,-30%,-14%,?,-14%[59 µM],-3%
COc1ccc(OC)c(NC(=O)c2cccc(N3C(=O)C4C5C=CC(C6CC56)C4C3=O)c2)c1 (configuration not stated),-1%[57 µM],-27%,0%,-19%,3%,4%
CCn1nc(C)cc1C(=O)Sc1ccc(Cl)cc1Cl,140%,59%,-15%,84%,107%,19µM*
COc1cccc(-c2cnc(C(O)c3ccc(F)c(C)c3)[nH]2)c1 (configuration not stated),·,·,·,·,·,-4%
COc1ccc(C(c2c(NC(C)=O)sc3c2CCCC3)N2CCN(CCO)CC2)cc1OC (configuration not stated),7%,-35%,8%,-27%,?,-2%
O=[N+]([O-])c1ccc(C[n+]2ccc(Cc3ccccc3)cc2)cc1,32%,-27%,-15%,-8%,13µM*,-3%
CCOC(=O)C1CCN(S(=O)(=O)c2ccc3[nH]c4c(c3c2)CCCC4)CC1,?,?,5%,22µM*,?,?
COCCNCc1ccc(Cl)cc1Cl,72%,-23%,3%,-7%,?,?
O=S(=O)(c1ccc(Br)cc1)N1CCN(c2nc(-c3cccs3)nc3ccccc23)CC1,18%,·,·,-28%,·,·
COc1cccc(C(=O)Nc2cccc(OCc3cc(=O)n4c5c(sc4n3)CCCC5)c2)c1,20%,-1%,·,-14%,-31%[59 µM],·

# Screens (PubChem)
